Source: PubChem BioAssay (National Center for Advancing Translational Sciences (NCATS))
TRPML1 inh: qHTS for Inhibitors of the Human Mucolipin Transient Receptor Potential 1 (TRPML1). 390,000 compounds, 0.02% hits. AID 624415, 2012. activity change, negative = inhibition, % (no concentration beside the values). TRPML1-inducible cells, Ca2+ dye fluorescence, FDSS; stronger effect = lower value; inhibition of EC80 agonist-evoked calcium signal; in the data active = activity change below about -50%; inconclusive = between about -30% and that limit;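 note: stimulus is agonist 54-4 at its EC80 concentration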
Target sequence (Q9GZU1 whole entry, looked up): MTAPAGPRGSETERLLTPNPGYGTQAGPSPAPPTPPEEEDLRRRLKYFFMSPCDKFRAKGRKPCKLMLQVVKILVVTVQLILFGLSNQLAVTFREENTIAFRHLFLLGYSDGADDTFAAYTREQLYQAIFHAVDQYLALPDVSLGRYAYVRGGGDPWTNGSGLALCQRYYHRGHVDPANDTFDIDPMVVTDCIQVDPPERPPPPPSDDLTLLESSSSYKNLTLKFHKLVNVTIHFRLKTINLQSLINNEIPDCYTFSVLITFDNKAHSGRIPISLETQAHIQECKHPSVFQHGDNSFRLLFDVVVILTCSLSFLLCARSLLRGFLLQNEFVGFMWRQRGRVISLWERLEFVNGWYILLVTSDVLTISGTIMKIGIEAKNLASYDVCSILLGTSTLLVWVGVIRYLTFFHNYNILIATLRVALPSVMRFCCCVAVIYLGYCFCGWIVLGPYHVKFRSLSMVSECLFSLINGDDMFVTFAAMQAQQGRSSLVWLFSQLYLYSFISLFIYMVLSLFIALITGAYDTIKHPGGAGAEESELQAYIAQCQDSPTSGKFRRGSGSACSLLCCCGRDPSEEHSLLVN
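Calcium fluorescence in TRPML1-DL cells induced overnight with Tet: a 110 s read after compound pin addition, then a 110 s antagonist read after challenge with 54-4 at 4 uM final (EC80).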
TRPML1 agonist: qHTS for Agonists of the Human Mucolipin Transient Receptor Potential 1 (TRPML1); Mucolipin-1 (Homo sapiens), Q9GZU1; TRPML1-expressing cells, Ca2+ dye fluorescence, FDSS; activation, % (no concentration beside the values); 410,000 compounds, 0.12% hits; AID 624414, 2012; in the data active = activation above about 50%; inconclusive = mostly about 30% to 49%
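Tet-induced TRPML1-DL cells, 1,500 per well, cultured overnight, were loaded with a no-wash Ca2+ dye for 45–90 min. Calcium fluorescence was recorded on the FDSS for 110 s after compound addition, before the EC80 agonist (4 uM 54-4) was added.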
miR-21 reporter: qHTS Assay for Modulators of miRNAs and/orActivators of miR-21. HeLa miR-21 FLuc reporter, luciferase, 48 h. Potency, µM (doses to about 38.3 µM), usual class: activators. 340,000 tested, under 10 active; active = well fitted curve in the direction sought with a large enough effect; inconclusive = small, poorly fitted or top-dose-only effect, or another doubt; inactive = no such curve, though single readings can be large or run the other way;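 note: miR-21 action dims this reporter so a rising signal means less miR-21 action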
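Compounds were titrated across several concentrations (up to approximately 40 uM) and incubated 48 hours with HeLa miR-21-FLuc reporter cells (miR-21 target sequence downstream of FLuc, endogenous miR-21). Readout was firefly luciferase luminescence after lytic detection reagent.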
uPA generation: qHTS for Inhibitors of Cell Surface uPA Generation; cell surface uPA generation assay, qHTS; Potency, µM (top dose mostly 38.3 µM), most hits filed as inhibitors; 330,000 compounds, 0.31% hits; AID 540303, 2011; active = well fitted inhibition curve with a large enough effect; inconclusive = small, poorly fitted or top-dose-only effect; inactive = no such curve, though single readings can be large or run the other way; tested in mouse RAW 264.7 cells; note: nearly all actives have a fitted effect of over 55% in size
Numbers stand for hits. Rows were chosen to be rich in hits. Some 0.34% of all compounds tested hit in one or more screens of this group.

Screening CCOC(=O)c1ccc(-c2ccc(/C=C(\C#N)c3nc4ccc(C)cc4[nH]3)o2)cc1 returned TRPML1 inh inactive, TRPML1 agonist 51 and miR-21 reporter inactive.
`Cc1ccc(NC(=O)c2ccc3c(c2)OCCO3)nc1` gave TRPML1 inh inactive, TRPML1 agonist inactive and uPA generation 3.2µM.
Screening Cc1nnc(N2CCC(C(=O)NC3CCCCC3)CC2)c2nn(-c3ccccc3)c(C)c12 returned TRPML1 inh -58, TRPML1 agonist inactive and miR-21 reporter inactive.
For Cc1ccc2nc(/C(C#N)=C/c3ccc(-c4ccccc4C(=O)O)o3)[nH]c2c1 the results were TRPML1 inh inactive, TRPML1 agonist inconclusive, miR-21 reporter inactive and uPA generation inactive.
COc1cc(CN(C2CCCCC2C)S(=O)(=O)c2ccc(S(=O)(=O)NC3CC3)cc2)cc(OC)c1OC (centres undefined) was read as TRPML1 inh inactive, TRPML1 agonist inactive, miR-21 reporter inactive and uPA generation inactive.
CN(CC(=O)O)c1ccc(/C=C2\C=Cc3ccccc32)cc1 was read as TRPML1 agonist inactive.
COc1cc(-c2noc(C)c2/C=C/c2cccc([N+](=O)[O-])c2)cc(OC)c1OC was read as TRPML1 inh inactive, TRPML1 agonist inactive, miR-21 reporter inactive and uPA generation 0.11µM.
Screening COc1cc(OC)c2cc(C(=O)N/N=C/c3cccc(OC)c3O)[nH]c2c1 returned TRPML1 inh inactive, TRPML1 agonist inactive, miR-21 reporter inactive and uPA generation inactive.
`Cc1ccc(NC(=O)C2CCN(c3ncnc4sc(C)c(C)c34)CC2)cc1S(=O)(=O)N(C)C` gave TRPML1 inh inactive, TRPML1 agonist inactive and uPA generation inactive.
Screening CCOC(=O)Nc1ccc2nc(Sc3ccc(Cl)cc3)sc2c1 returned TRPML1 inh inactive, TRPML1 agonist inactive, miR-21 reporter inactive and uPA generation 1.6µM.
For COc1cccc(/C=N/NC(=O)c2c(C)nc3ccc(Br)cn23)c1O the results were TRPML1 inh inactive, TRPML1 agonist inactive, miR-21 reporter inactive and uPA generation 4.5µM.
For COc1cc(C(=O)Nc2ccc3c(c2)nc(C)n3C)cc(OC)c1OC the results were miR-21 reporter inactive and uPA generation 5.6µM.
For COc1ccc(CN(C2CCCCC2C)S(=O)(=O)c2ccc(S(=O)(=O)N(C)C)cc2)cc1OC (centres undefined) the results were TRPML1 inh inactive, TRPML1 agonist 134, miR-21 reporter inactive and uPA generation inactive.
Cc1ccc(C)c(S(=O)(=O)N2CCN(C(=O)C3CCN(c4ncnc5sc(C)c(C)c45)CC3)CC2)c1 was read as TRPML1 inh inactive, TRPML1 agonist 74 and uPA generation inactive.
`COc1cc(/C=C/c2ccnc3ccccc23)cc(OC)c1OC` gave TRPML1 agonist inactive.
Cc1ccc(Nc2nc(N)c3ccccc3n2)cc1Cl was read as miR-21 reporter inactive and uPA generation 7.9µM.
For CCOC(=O)c1cc(C#N)c(SC(C(=O)N2CCCCC2)c2ccccc2)nc1C (centres undefined) the results were TRPML1 agonist inactive.
`Cc1csc(NC(=O)c2ccc(N3CCCC3=O)cc2)n1` gave TRPML1 inh inactive, TRPML1 agonist inactive, miR-21 reporter inactive and uPA generation 2.8µM.
Cc1nnc(N2CCC(C(=O)NCCc3ccccc3Cl)CC2)c2nn(-c3ccccc3)c(C)c12 was read as TRPML1 inh inactive, TRPML1 agonist inactive and miR-21 reporter inactive.
`O=C(NCc1cccnc1)c1ccc(-c2ccc(Cl)cc2)o1` gave TRPML1 inh inactive, TRPML1 agonist inactive, miR-21 reporter inactive and uPA generation inactive.
`CCOC(=O)c1cc([N+](=O)[O-])sc1NC(=O)c1ccc(S(=O)(=O)N2CC3(C)CC2CC(C)(C)C3)cc1` (centres undefined) gave TRPML1 inh inconclusive, TRPML1 agonist 60, miR-21 reporter inactive and uPA generation inactive.
For COc1cccc(/C=N/NC(=O)c2cc3c(OC)ccc(OC)c3[nH]2)c1O the results were TRPML1 inh inactive, TRPML1 agonist inactive, miR-21 reporter inactive and uPA generation 6.3µM.
CC(C)(C)n1ncc2c(=O)n(Cc3ccccc3-c3ccccc3)cnc21 was read as TRPML1 inh inactive and TRPML1 agonist inactive.
Screening O=C(Cc1ccc(F)cc1)NO returned TRPML1 agonist inactive.
